Test [1] in a line: A549 cell viability effects, profiling panel, calcein-AM fluorescence, 48 h, basal (AID 1162). The note with it: higher = more signal.
A short description of test [2]: adipocyte viability effects, profiling panel, cell-based, 3T3-L1 adipocytes, calcein-AM fluorescence, 48 h, basal (AID 1163). The following applies: 3T3-L1 adipocytes viability, higher = more signal.
Test [3] in a line: HepG2 cell viability effects, profiling panel, calcein-AM fluorescence, 48 h, basal (AID 1164). The following applies: higher = more signal.
Test [4] can be described thus: MM1S cell viability effects, profiling panel, calcein-AM fluorescence, 48 h, basal (AID 1165).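 Further: viability of MM1S multiple myeloma cells under basal unstimulated conditions.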 The following applies: higher = more signal.
Test [5] can be described thus: basal RPMI8226 viability, no added stimulus, profiling panel, cell-based, calcein-AM fluorescence, 48 h, PK04 Diversity Set (AID 1166).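 Further: cells grown under basal conditions without added stimulus.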 The following applies: RPMI8226 myeloma viability, higher = more signal.
Test [6] is described as follows: basal HepG2 mitochondrial membrane potential changes, profiling panel, cell-based, JC-1 fluorescence, 24 h, 100 nL compound (AID 1167). The note with it: higher = more signal.
A short description of test [7]: basal 3T3-L1 adipocyte mitochondrial potential changes, profiling panel, cell-based, JC-1 fluorescence, 3T3-L1 adipocytes, 24 h, 100 nL compound (AID 1168). The note with it: JC-1 mitochondrial fluorescence, higher = more signal, called active from +8 up or from −8 down.
A short description of test [8]: basal RPMI8226 mitochondrial membrane potential changes, profiling panel, cell-based, JC-1 fluorescence, 24 h, 100 nL compound (AID 1169). The note with it: RPMI8226 myeloma, JC-1 mitochondrial potential fluorescence, higher = more signal.
A short description of test [9]: basal MM1S mitochondrial membrane potential changes, profiling panel, cell-based, JC-1 fluorescence, 24 h, 100 nL compound (AID 1170). The note with it: higher = more signal.
Test [10] can be described thus: A549 lung cancer cell viability effects, profiling panel, resazurin fluorescence, 24 h, PK04 Diversity Set (AID 1171). The note with it: higher = more signal, called active from +8 up or from −8 down. Background: The colour change of resazurin is a common sign of viable cells or microbes.

Active and inactive are the calls of the source.

Our source for the z-score values is PubChem BioAssay.
Further: test concentration not given here.

Consider `CCN1C(=O)[C@H]2[C@H]3[C@H](O)[C@H](O)CC(=NOCc4ccccc4)[C@H]3CC[C@H]2C1=O`, for which the z-score in [1] was -0.803; in [2] it was -0.0387; in test [3], -0.228; in test [4], -0.463; in test [5], -0.644; in [6] it was -1.13. For the same compound, the z-score in test [7] is -1.37 (inactive); in test [8] it was 0.462; in test [9], 0.515; in test [10], -0.0275 (inactive).
`COc1ccc(O[C@H]2C=C[C@@H](c3ccccc3)O[C@@H]2COC(=O)CCC(C)=NOCC[C@@H]2C=C[C@H](OC(C)=O)[C@@H](COC(C)=O)O2)cc1`: the z-score is -0.284 in [1]; -0.699 in [2]; -0.1 in test [3]; -0.919 in test [4]; -0.112 in [5]; -0.359 in [6]. Further, the z-score in test [7] was 0.0763 (inactive); in test [8] it was -0.55; in test [9], -0.522; in [10] it was 0.369 (inactive).
As for `COCCOC(=O)N1C(=O)[C@@]2(c3cc(C#CC4(O)CCCCCC4)ccc31)[C@H](C(=O)N1CCN(c3ncccn3)CC1)[C@H]1C(=O)O[C@H](c3ccccc3)[C@H](c3ccccc3)N1[C@@H]2c1ccc(OCCO)cc1`, the z-score in test [1] was 0.514; in [2], 1.48; in [3] it was -0.118; in [4], 0.0759; in test [5] it was -1.9; in test [6] it was -0.866. The z-score was -0.224 (inactive) in test [7], -0.479 in test [8], -0.653 in test [9] and -0.49 (inactive) in [10].
For `CO[C@@H]1COC(=O)CC=C[C@@H](C)[C@@H]2C=C[C@@H](O)[C@@H](COC(=O)CC=C[C@H]1C)O2`, the z-score was 0.852 in test [1]; 0.572 in test [2]; 1.4 in test [3]; 0.349 in test [4]; 1.01 in [5]; 1.33 in test [6]. For the same compound, the z-score in test [7] is 0.95 (inactive); in test [8] it was -1.01; in test [9], 1.48; in [10] it was -0.299 (inactive).
In the case of `CC1CC/C=C\[C@H]2OC34C=CCN(Cn5nnc6ccccc65)C(=O)[C@H]3N(CCO)C(=O)[C@@H]4C2C(=O)O1` (stereo not given in full), the z-score is -0.338 in test [1]; 1.11 in [2]; -0.447 in [3]; 0.0362 in test [4]; 0.134 in test [5]; -0.153 in test [6]. The z-score was -0.798 (inactive) in test [7], 0.691 in test [8], 0.206 in [9] and 0.676 (inactive) in test [10].
For the compound `CN(C)CCCNC(=O)[C@@H]1c2ccccc2C(=O)N(Cc2ccccc2)[C@H]1c1ccc(CO)cc1`, the z-score in [1] was 2.34; in [2], 0.917; in test [3], 1.31; in [4], -0.0214; in test [5], 0.932; in [6] it was 1.89. Further, the z-score was 0.418 (inactive) in test [7], 0.0996 in test [8], 0.108 in test [9] and 0.534 (inactive) in test [10].
As for `C=COC[C@H]1CN2[C@@H](CC[C@@H](C)[C@@H]2c2ccc(Br)cc2)C(=O)O1`, the z-score is 0.197 in [1]; 0.34 in test [2]; 1.3 in test [3]; 0.48 in [4]; -0.228 in test [5]; 0.244 in test [6]. Besides, the z-score in [7] is 1.39 (inactive); in test [8] it was -0.56; in test [9] it was 0.252; in [10], -0.0242 (inactive).
Turning to `CCOC(=O)NN=C1C[C@@H](O)[C@@H](O)[C@@H]2[C@@H]3C(=O)N(C4CCCCC4)C(=O)[C@@H]3CC[C@@H]12`, the z-score in [1] is -0.117; in [2], -0.091; in test [3], -0.281; in test [4] it was 0.0416; in [5], -0.771; in test [6], -0.426. The z-score in test [7] was -0.61 (inactive); in test [8], -0.0516; in [9], 0.134; in [10], -0.361 (inactive).
For the compound `CCCCCN1CC=CC23O[C@@H]4C=CCOC(=O)[C@@H]4[C@H]2C(=O)N(C(CO)C(C)C)[C@@H]3C1=O` (stereo not given in full), the z-score is -0.0343 in test [1]; -0.372 in test [2]; -0.0721 in [3]; 0.949 in [4]; 0.12 in test [5]; -0.794 in [6]. The z-score in [7] is 0.196 (inactive); in test [8], -0.0576; in test [9] it was 0.782; in test [10], 0.0963 (inactive).
As to `CCOc1ccc(N2C(=O)/C(=C/C=C/c3ccccc3OC)S(=O)(=O)C2c2cccc([N+](=O)[O-])c2)cc1` (stereo not given), the z-score is 1.18 in [1]; 1.39 in [2]; 0.136 in [3]; -2.72 in [4]; -0.879 in [5]; -0.855 in [6]. Also, the z-score in [7] is -0.125 (inactive); in [8], -0.732; in [9], -0.0787; in test [10], 0.0969 (inactive).
As to `COC(=O)[C@@]1(Cc2ccc(F)cc2)[C@H]2c3cc(C(=O)N(C)C)n(Cc4ccc(OC)c(OC)c4)c3C[C@H]2CN1C(=O)c1ccccc1`, the z-score in [1] is -0.74; in test [2] it was 0.272; in test [3] it was -1.36; in test [4] it was -1.13; in [5] it was -2.04; in [6], 0.594. Moreover, the z-score in test [7] is -0.512 (inactive); in [8], 0.0709; in test [9], -0.7; in test [10] it was -0.507 (inactive).
`CO[C@H]([C@@H](C)[C@H](OC)c1ccccc1)[C@H](C)[C@@H](OC)[C@H](C)C(C)=O`: the z-score was 1.29 in [1]; -0.305 in [2]; 0.278 in [3]; 0.48 in [4]; -0.345 in test [5]; 0.0892 in [6]. Moreover, the z-score was 1.16 (inactive) in test [7], -0.141 in [8], 0.692 in test [9] and -0.0733 (inactive) in [10].
With `CCCNC(=O)[C@@H]1c2ccccc2C(=O)N(Cc2ccccc2Cl)[C@H]1c1ccc(CO)cc1`, the z-score in test [1] is 2.5; in test [2], 1.42; in test [3], 2.37; in test [4] it was -0.138; in test [5], 1.23; in [6] it was 3.3. Further, the z-score in test [7] is 0.0089 (inactive); in test [8], 0.325; in test [9], 0.661; in test [10] it was 2.06 (inactive).
Regarding `C=C(COC)/C(=C/C[C@H](OC(=O)c1ccncc1)c1ccc(CO)o1)c1cc(C(=O)OC)ccc1OC`, the z-score in [1] is -1.2; in [2], -0.256; in [3], -0.981; in test [4] it was -0.43; in test [5], -0.111; in [6], -0.47. Further, the z-score in [7] was -1.01 (inactive); in [8], 0.126; in [9], 0.00652; in [10], 0.451 (inactive).
In the case of `C#CCCCON=C1C[C@@H](O)[C@@H](O)[C@@H]2[C@@H]3C(=O)N(Cc4ccccc4)C(=O)[C@@H]3CC[C@H]12`, the z-score in test [1] is 0.416; in [2], 0.798; in test [3] it was -0.969; in test [4], 0.772; in [5], 0.477; in [6] it was 0.843. For the same compound, the z-score in test [7] is 0.381 (inactive); in [8], 0.379; in test [9] it was -0.901; in test [10], 0.97 (inactive).
On to `[N-]=[N+]=Nc1ccccc1C[C@@]1(C(N)=O)N=C(c2ccc(OCCCO)cc2)O[C@@H]1c1ccccc1`, for which the z-score in test [1] was -0.391; in test [2] it was 1.73; in [3] it was -0.515; in test [4], -2.86; in test [5], -2.94; in [6] it was 0.57. Further, the z-score was -0.433 (inactive) in [7], -0.778 in test [8], -0.988 in [9] and -0.732 (inactive) in test [10].
